D1 antagonist = blocks dopamine activation of the human D1 receptor; P21728; HEK293 TREx D1 cells, calcium flux, dopamine EC80; stronger effect = lower value; activity change, negative = inhibition, % at 10 µM; 360,000 tested, 3.2% active; AID 504652; in the data active = activity change below about -30%
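Kinetic fluorescence of a calcium dye serves as the read-out. D1-expressing Hek293 Trex cells, induced overnight at 30 C, are exposed to compound for 180 s before an EC80 dopamine addition, then read 180 s further.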
D1 potentiator = human D1 dopamine receptor positive modulation. P21728. HEK293 TREx D1 cells, calcium flux, dopamine EC20 potentiation. potentiation, % at 10 µM. 360,000 tested, 0.036% active; in the data active = potentiation above about 30%
D1 ag = activates the human D1 dopamine receptor; AID 504660; P21728; activation, % at 2 µM; 360,000 tested, 1% active; HEK293 T-REx D1 cells, calcium flux, agonist mode; in the data active = activation above about 30%
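Tetracycline-induced HEK293 TREx D1 cells, force-coupled to calcium signalling, were dye-loaded with a no-wash calcium kit. Compound was pin-added after a 10 s baseline. Fluorescence was read kinetically at 1 cycle/s for 180 s, with calcium rises flagged as agonism.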
D3 antag = blocks the human D3 dopamine receptor; 360,000 tested, 2.5% active; P35462; max response, negative = inhibition, %; D3R cells, DiscoveRx beta-arrestin luminescence, antagonist mode; stronger effect = lower value; AID 652054; in the data active = max response below about -50%; inconclusive = no clear call, values can overlap the other calls
Target sequence (P35462 whole entry, looked up): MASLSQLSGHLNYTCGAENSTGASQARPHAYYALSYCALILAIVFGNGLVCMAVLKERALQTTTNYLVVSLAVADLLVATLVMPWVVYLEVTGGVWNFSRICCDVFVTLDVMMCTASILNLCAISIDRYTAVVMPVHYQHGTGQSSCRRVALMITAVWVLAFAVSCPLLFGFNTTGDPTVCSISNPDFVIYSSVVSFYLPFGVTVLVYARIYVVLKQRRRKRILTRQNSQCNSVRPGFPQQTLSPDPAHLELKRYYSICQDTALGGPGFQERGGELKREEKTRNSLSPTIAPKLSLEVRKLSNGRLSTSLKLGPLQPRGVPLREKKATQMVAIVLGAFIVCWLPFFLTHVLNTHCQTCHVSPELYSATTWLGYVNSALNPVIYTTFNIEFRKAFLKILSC
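Cells expressing the human receptor were seeded at 1500 cells/well, incubated overnight at 37 degrees C in 5% CO2, then exposed to library compounds with dopamine controls for 90 minutes at 37 degrees C before luminescent detection.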
DRD3 agonist = D3 dopamine receptor (human) agonism | P35462 | D3R DiscoveRx beta-arrestin cells, luminescence, 90 min | max activation, % | 410,000 tested, 0.58% active | AID 652048; in the data active = max activation above about 30%
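Cells at 1500/well, incubated overnight, then treated with pinned compounds (dopamine as control) for 90 min at 37 degrees C. DiscoveRx reagent added for 30 - 60 minutes at room temperature; luminescence read.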
Hits are given with their value; - = inactive; ? = inconclusive; . = no result shown. A selection: hits, their analogues and other compounds. The true share with any hit is near 6%.

SMILES	D1 antagonist	D1 potentiator	D1 ag	D3 antag	DRD3 agonist
N#Cc1nc(/C=C/c2ccc(F)cc2)oc1N1CCCCC1	-	-	-	.	-
CCc1ccc2c(c1)N(CC(C)CN(C)C)c1ccccc1S2 (centres undefined)	.	.	.	.	-
N#Cc1nc(NCC(F)F)c2ncn(-c3cc(F)cc(F)c3)c2n1	-	-	-	.	.
CC(=O)NCCc1nc2cc(NS(=O)(=O)c3ccc(Cl)cc3)ccc2n1C	-	-	-	-	-
CCOc1ccc(NC(=O)Cn2cc(C(=O)c3ccco3)c3ccccc32)cc1	-	-	-	-	-
COc1ccc(N2CCN(Cc3cc4c(cc3Br)OCCO4)CC2)cc1	-	.	-	-	-
C/C(=N\NC1=NCCN1)c1ccc(N)c([N+](=O)[O-])c1	-	-	-	?	-
Cc1cccc(C)c1NC(=O)C(NC(=O)c1ccccn1)c1ccc([N+](=O)[O-])cc1 (centres undefined)	-	-	-	-52.5	-
Cc1cccc(NC(=O)CN2C(=O)N/C(=C/c3ccc(C)s3)C2=O)c1	-	-	53	-	-
CC(C)c1ccc(CN(C)C(=O)c2ccc(S(=O)(=O)NCc3ccco3)cc2)cc1	-30	-	-	-	-
CCN(CC)c1ccc(/C=C2\CCC(/C=N/NC(=O)c3ccc(=O)n(C)c3)=C2N2CCOCC2)cc1	-	-	73.8	-	-
CNC(=O)NC(=O)C(C)OC(=O)c1c2c(nc3ccccc13)/C(=C/c1cccs1)CC2 (centres undefined)	-	-	-	-	37.2
COc1ccc(CCN2CCC(CNC(=O)c3cnn(-c4ccc(C)cc4)c3C3CCN(C(=O)OC(C)(C)C)CC3)CC2)cc1	-	-	58	.	-
Cn1cnc(C(=O)N2CCN(C(=O)OC(C)(C)C)CC2)c1C(=O)N1CCN(C(=O)OC(C)(C)C)CC1	-	-	-	-	-
CCCNS(=O)(=O)c1ccc(CCC(=O)Nc2cc(Cl)ccc2Oc2ccccc2)cc1	-	-	-	-	30
Cn1cnnc1SCc1ccc(C(=O)N/N=C(\CCC(=O)O)c2ccc(C(C)(C)C)cc2)cc1	-	-	-	-54	-
COc1cccc(NC(=O)CN(C)C(=O)CNC(=O)c2ccc3ccccc3c2)c1	-	-	-	-	-
CC1=C(C(=O)OCc2ccccc2)C(c2ccc(C)cc2)NC(=O)N1 (centres undefined)	.	.	.	-	-
O=C(CN1CCN(c2cccc(Cl)c2)CC1)Nc1nccs1	-	-	-	-	-
Cc1cccc(C(=O)Nc2ccccc2C(=O)OCc2cc(=O)n3nc(C4CC4)sc3n2)c1	-	-	-	.	-
Cc1ccn2c(Nc3ccc4c(c3)OCO4)c(-c3ccccn3)nc2c1	-	-	-	-54	-
O=C(CN1CCN(c2ccccn2)CC1)NCCc1ccccc1	-	-	-	-	-
COc1ccc(C)cc1NC(=O)C(OC(=O)CNC(=O)c1ccccc1)c1ccccc1 (centres undefined)	-	-	-	.	.
NS(=O)(=O)c1ccc(N=Nc2ccc(=O)[nH]c2O)cc1	-	-	-	-101.8	-
Clc1cc(Br)ccc1OCCOCCN1CCOCC1	-	-	-	-82	-
SMILES	D1 antagonist	D1 potentiator	D1 ag	D3 antag	DRD3 agonist
O=C(COC(=O)C1(c2ccc(F)cc2)CCCC1)NCc1ccc2c(c1)OCO2	-32	-	-	-	-
O=C(O)CCC(NC(=O)c1ccc(Cl)cc1)C(=O)O (centres undefined)	-32	-	-	-	-
O=C1CCC/C(=N/NC(=O)c2sc3ccccc3c2Cl)C1	-	-	80.6	-	-
O=C(CCCOc1ccc(Cl)cc1Cl)Nc1ccc(O)cc1C(=O)O	-	-	-	-	-
CCOc1cc(/C=N/n2cnnc2)cc(Br)c1O	-91.7	-	-	-	-
Cn1c(C(=O)N2CCCC(Nc3ccc(F)cc3)C2)cc2ccccc21 (centres undefined)	-	-	-	-	-
Cc1cccc(-c2nc(SCCCOc3ccc(Cl)c(C)c3)n3[nH]c(=O)cc3n2)c1	-	-	-	.	-
Cc1ccc(C(=O)C=CNNC(=O)c2ccccc2)cc1	-	-	-	-	-
CCc1ccc(NCc2cc3cc4c(cc3n(CC(=O)Nc3ccc(OC)cc3)c2=O)OCO4)cc1	-	-	-	.	-
Brc1cccc(OCCN2CCc3ccccc3C2)c1	-	-	-	-73	-
CCOc1ccc(NC(=O)CSc2nc(-c3cccs3)cc(C(F)(F)F)c2C#N)cc1	-	-	-	.	-
Cc1nc(-c2cccc(F)c2)sc1CCNC(=O)c1c(F)cccc1Cl	-	-	-	.	-
Cc1ccc(NC(=S)NC2CC3CCC(C2)N3Cc2ccco2)c(C)c1 (centres undefined)	-43.1	-	-	-	-
CC(=O)N1CCC(O)(c2cccc(C(F)(F)F)c2)CC1	-	-	-	-	-
CC(C)C(=O)Nc1c(C(=O)N2CCN(c3ncccn3)CC2)oc2ccccc12	-34	-	-	-	-
CCOC(=O)C1(C)/C(=N/Nc2cccc(Cl)c2)C(=O)C(=O)N1c1ccccc1 (centres undefined)	-	-	-	-75	-
CC(=O)Nc1ccc(N=c2cc([N+](=O)[O-])cc(Cl)n2O)cc1	-	-	-	-	-
Nc1nnnn1/N=C/C(Br)=C/c1ccccc1	-	-	-	-100	-
CC(O)(c1ccc(F)c(F)c1)c1nc(-c2cc(F)cc(F)c2)cs1 (centres undefined)	.	.	.	-	-
O/N=C(/CCc1ccccc1)c1ccc2c(c1)OCCO2	-41	-	-	-	-
O=C(/C=C/c1ccco1)OCC1CCCN2CCCCC12 (centres undefined)	-	-	-	-	-
C=C1CC[C@H](O)CC1=C/C=C1\CCC[C@]2(C)[C@@H]([C@H](C)CC[C@@H](O)C(C)(C)O)CC[C@@H]12	.	.	.	.	-
Cc1ccc(C)c(NC(=O)C(CC(=O)O)C2CCCO2)c1 (centres undefined)	-	-	-	-	-
O=C(CCCc1ccccc1)NC1CCSC1=O (centres undefined)	-	-	-	-	-
O=C(O)c1cccc(Nc2cc(Cl)c3nonc3c2[N+](=O)[O-])c1	-	-	-	?	-
SMILES	D1 antagonist	D1 potentiator	D1 ag	D3 antag	DRD3 agonist
CN(Cc1ccccc1)C(=O)c1nc2ccccn2c1CN1CCc2sccc2C1	-32.8	-	-	-	-
C=CCn1c(C)cc(C(=O)CSc2nc3ccccc3c(=O)[nH]2)c1C	-	-	-	-62.2	-
O=C(/C=C/c1ccccc1)Nc1nc(-c2ccncc2)cs1	-	-	-	-	-
COc1ccc(-c2nc(CSCC(=O)N3CCN(c4ccc(F)cc4)CC3)c(C)o2)cc1	-33	-	-	.	-
CC(C(=O)Nc1ccc2c(c1)OCCO2)c1ccc([N+](=O)[O-])cc1 (centres undefined)	-51.0	-	101.2	-	-
O=C(Nc1ccc2c(c1)OCCO2)N1CCN(c2ccccc2)CC1	-46	-	-	-52	-

Source: PubChem BioAssay (National Center for Advancing Translational Sciences (NCATS))
